# Reference: PubChem BioAssay (NCI)
# About 83,000 compounds went through this panel and 20% of them were active in at least one assay; those are over-represented in the sample as a whole.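 For each line, cells grew in 96-well plates with the test compound present at a single concentration for 48 hours.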 The source made the active and inactive calls.
# Test system: SK-MEL-5 melanoma
# Experiment: NCI-60 one-dose screen, 48 h (100 = growth as untreated, 0 = no growth, -100 = all killed)
# Conditions: 10 µM unless noted
# Description: Growth inhibition of the SK-MEL-5 human tumor cell line is measured as a screen for anti-cancer activity. Cells are grown in 96 well plates and exposed to the test compound for 48 hours. Compounds are tested at a single concentration, which is 10^-5 M for most compounds. The reported endpoint is percent growth (GI% or GIPRCNT), where numbers from 0 - 100% represent growth inhibition, and numbers from -100% - 0 represent cell death. For example, a value of 40 represents 60% growth inhibition. A value of 0 means no net growth occurred over the course of the experiment. A value of -40 indicates 40% of cells at the beginning of the experiment died by the end of the experiment. A value of -100 means all cells are dead at the end of the experiment.
# NCI-60 Human Tumor Cell Lines Screen was performed using the standard one-dose NCI protocol, which is described in more detail at https://dtp.cancer.gov/discovery_development/nci-60/default.htm.
# Compounds with GIPRCNT values below 10 were considered active. Activity score was based on GIPRCNT using the following formula: […]
# Score is 0 for GIPRCNT values of 100 or above, 50 for GIPRCNT values of 0, and 100 for GIPRCNT values of -100.
row,SMILES,growth
1,Cc1ccc(-c2cc(-c3cccc4ccccc34)n3c(n2)nc2ccccc23)cc1,40.9% (inactive)
2,CC(=O)Nc1ccc(C)c(Nc2cc(-c3ccc(-n4cccn4)cc3)[nH]n2)c1,53.6% (inactive)
3,CCOC(=O)c1c(Nc2ccccc2)nn2c(-c3ccc(Br)cc3)ccnc12,81.2% (inactive)
4,CCOC(=O)C1=C(C)Nc2nc3ccccc3n2C1c1ccccc1 (stereo not given),99.3% (inactive)
5,COc1ccc(S(=O)(=O)NCCCNc2nccc(-n3cnc4ccccc43)n2)cc1,70.1% (inactive)
6,Cn1cc(-c2nn3cc(-c4cccnc4)nc3s2)c2ccccc21,11.1% (inactive)
7,O=C(CN1C(=O)S/C(=C\c2ccccc2)C1=O)Nc1ccc(C(=O)/C=C/c2cc3ccccc3nc2Cl)cc1,24.3% (inactive)
8,O=[N+]([O-])c1ccc(-c2nnc(SCc3ccc(O)c4ncccc34)o2)cc1,-6.14% (active)
9,COc1ccc([C@H]2[C@H](O)C(=O)N2c2cc(OC)c(OC)c(OC)c2)cc1Cl,-12.5% (active)
10,Cc1cc(=O)n2nc(-c3c[nH]c4ccccc34)sc2n1,98.5% (inactive)
11,Nc1n[nH]c2cccc(C#Cc3cccc(NC(=O)c4cccc(OC(F)(F)F)c4)c3)c12,80.9% (inactive)
12,CCc1ccc(NC(=O)N[C@@H](Cc2cccc(F)c2)C(=O)N[C@@H]2C(=O)N3CCC[C@H]3C(=O)N3CCCC[C@H]3C(=O)N[C@@H](C)C(=O)N3C[C@H](C)C[C@H]3C(=O)O[C@H]2C)c(F)c1,-20.9% (active)
13,Oc1ccc(CSc2nnc(-c3ccccc3)o2)c2cccnc12,6.95% (active)
14,CCNC(=O)Oc1ccc(/C(=C(/C)c2ccccc2)c2ccc(OCCN3CCCC3)cc2)cc1,25.4% (inactive)
15,Oc1ccccc1-c1nnc(SCc2ccc(O)c3ncccc23)o1,-4.08% (active)
16,CC1(COc2ccc3ncc(C#Cc4cncc(C(=O)Nc5cc(C(C)(C)C)on5)c4)n3n2)COC1,7.95% (active)
17,Clc1ccc(-c2nc3ccc(/C(=N\N=C\c4ccccc4)c4ccccc4)cc3[nH]2)cc1,86.7% (inactive)
18,Cc1nn(-c2ccccc2)cc1/C=N/Nc1nc(Nc2ccccc2)nc(Nc2ccc(S(N)(=O)=O)cc2)n1,-44.3% (active)
19,C=CCn1c(SCC(=O)Nc2cccc(C(=O)/C=C/c3ccccc3)c2)nc2ccccc2c1=O,98.6% (inactive)
20,O=C(Nc1cc(Cl)cc(Cl)c1)Nc1ccc2oc(=O)ccc2c1,29.6% (inactive)

row,SMILES,growth
1,O=C(CCCCCCN1CC(=O)N2[C@@H](c3cccc(Cl)c3)c3[nH]c4ccccc4c3C[C@H]2C1=O)NO,33.6% (inactive)
2,CCCC(=O)NC(c1cccnc1)c1cc(Cl)c2cccnc2c1O (stereo not given),34.3% (inactive)
3,CCNC(=O)Oc1ccc(/C(=C(/C)c2ccc(Cl)cc2)c2ccc(OCCN(C)C)cc2)cc1,70.7% (inactive)
4,COc1ccc2c(c1)c(-c1nn3c(=O)cc(-c4ccccc4)nc3s1)cn2C,38.7% (inactive)
5,N#Cc1c(NC(=O)c2ccccc2C(F)(F)F)sc2c1CCC(=O)C2,-75.5% (active)
6,O=C1c2c(c3c4cc(O)ccc4oc3c3[nH]c4ccccc4c23)C(=O)N1O,-76.1% (active)
7,O=C(NNc1nc2cc(F)c(F)cc2n2cccc12)c1ncccn1,-70.7% (active)
8,Cc1cc(C(=O)Nc2ccc(SC#N)cc2)c(C)o1,99.6% (inactive)
9,Cc1ccc(/C=C/CC(=O)Nc2ccc(C(=O)Nc3ccc(F)cc3N)cc2)cn1,69.3% (inactive)
10,CN1CCN(Cc2ccc(NC(=O)c3cncc(C#Cc4cnc5ccc(O[C@H]6CCOC6)nn45)c3)cc2C(F)(F)F)CC1,-95.2% (active)
11,O=C(NCCNc1cc(-c2cn(-c3ccccc3)nc2-c2cccc(O)c2)ccn1)Nc1ccc(Cl)c(C(F)(F)F)c1,65.9% (inactive)
12,COc1cc(C2=NN(C(C)=O)C(c3ccc(N4CCOCC4)cc3)C2)cc(OC)c1OC (stereo not given),97.7% (inactive)
13,COc1cc2c3c(n(CCCNC4CCCC4)c(=O)c2cc1OC)-c1cc2c(cc1C3=O)OCO2,95% (inactive)
14,CS(=O)(=O)c1nccc(-c2c(-c3ccc(F)c(OCCc4ccc(F)cc4)c3)nc3sccn23)n1,92.1% (inactive)
15,NS(=O)(=O)c1ccc(Nc2nc(N/N=C/c3ccc([N+](=O)[O-])cc3)nc(Nc3ccccc3)n2)cc1,32.3% (inactive)
16,C/C(=C(/c1ccc(O)cc1)c1ccc(OCCN(C)C)cc1)c1ccc(Cl)cc1,42.9% (inactive)
17,COC[C@@]1(C)CC[C@]2(C)CC[C@]3(C)C(=CC[C@@H]4[C@@]5(C)CCCNC(C)(C)[C@@H]5CC[C@]43C)C2C1 (stereo not given in full),87.7% (inactive)
18,Clc1ccc(-c2csc(N/N=C/c3nc4ccccc4n3C3CC3)n2)cc1,97.1% (inactive)
19,COc1ccc([C@@H]2[C@@H](O)C(=O)N2c2cc(OC)c(OC)c(OC)c2)cc1Cl,0.0843% (active)
20,CN1CCN(c2ccc(C(=O)/C=C/c3ccc(Cl)c(C(F)(F)F)c3)cc2)CC1,74.3% (inactive)
